Test results from the supplement of paper PMC8728848.
The sample as a whole holds a higher share of the strongest signals than the screen did.

Assays:
Assay in all cases: glycan array binding signal (z-score within array); higher = stronger binding
Details in all cases: glycan notation: IUPAC condensed, linker removed
[1] = biological target: Fuc(a1-2)Gal(b1-3)[Fuc(a1-4)]GlcNAc(b1-2)Man(a1-3)[Fuc(a1-2)Gal(b1-3)[Fuc(a1-4)]GlcNAc(b1-2)Man(a1-3)]Man(b1-4)GlcNAc(b1-4)GlcNAc
Outline: (§1)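 Glycan array data came from 3228 arrays in the Consortium for Functional Glycomics database, and only arrays with an available protein sequence were kept. Glycan names were put into IUPAC-condensed notation, and columns mapping to the same glycan were averaged. The binding signal is a within-array Z-score, averaged across arrays of one protein sequence run at different concentrations or buffers and across linkers. A negative Z-score can be read as non-binding.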

[2] = biological target: Fuc(a1-2)Gal(b1-3)[Fuc(a1-4)]GlcNAc(b1-3)[Gal(b1-4)GlcNAc(b1-6)]Gal(b1-4)Glc
Outline: as §1

[3] = biological target: Fuc(a1-2)[Gal(a1-3)]Gal(b1-3)GlcNAc
Outline: as §1

[4] = biological target: Fuc(a1-2)[Gal(a1-3)]Gal(b1-3)GlcNAc(b1-6)GalNAc
Outline: as §1

[5] = biological target: Fuc(a1-2)[Gal(a1-3)]Gal(b1-4)GlcNAc(b1-6)GalNAc
Outline: as §1

[6] = biological target: Fuc(a1-3)[Gal(b1-4)]GlcNAc(b1-3)Gal(b1-4)[Fuc(a1-3)]GlcNAc
Outline: as §1

[7] = biological target: Gal(a1-3)Gal(b1-3)GlcNAc
Outline: as §1

[8] = biological target: Gal(a1-3)[Gal(a1-4)]Gal(b1-4)GlcNAc
Outline: as §1

[9] = biological target: Gal(b1-2)Gal
Outline: as §1

[10] = biological target: Gal(b1-3)GalNAc
Outline: as §1

[11] = biological target: Gal(b1-3)GalNAc(a1-3)[Fuc(a1-2)]Gal(b1-4)GlcNAc
Outline: as §1

[12] = biological target: Gal(b1-3)GlcNAc(b1-2)Man(a1-3)[Gal(b1-3)GlcNAc(b1-2)Man(a1-6)]Man(b1-4)GlcNAc(b1-4)[Fuc(a1-6)]GlcNAc
Outline: as §1

[13] = biological target: Gal(b1-3)[Fuc(a1-4)]GlcNAc(b1-2)Man
Outline: as §1

[14] = biological target: Gal(b1-4)GlcNAc(b1-2)[Gal(b1-4)GlcNAc(b1-6)]Man(a1-6)[GlcNAc(b1-4)][Gal(b1-4)GlcNAc(b1-2)[Gal(b1-4)GlcNAc(b1-4)]Man(a1-3)]Man(b1-4)GlcNAc(b1-4)[Fuc(a1-6)]GlcNAc
Outline: as §1

[15] = biological target: Gal(b1-4)GlcNAc(b1-3)Gal(b1-4)GlcNAc(b1-2)Man(a1-3)[Gal(b1-4)GlcNAc(b1-3)Gal(b1-4)GlcNAc(b1-2)Man(a1-6)]Man(b1-4)GlcNAc(b1-4)GlcNAc
Outline: as §1

[16] = biological target: Gal(b1-4)GlcNAc(b1-3)Gal(b1-4)GlcNAc(b1-3)[Gal(b1-4)GlcNAc(b1-3)Gal(b1-4)GlcNAc(b1-6)]GalNAc
Outline: as §1

[17] = biological target: Gal(b1-4)GlcNAc(b1-6)[Gal(b1-3)]GalNAc
Outline: as §1

[18] = biological target: Gal3S(b1-4)Glc
Outline: as §1

[19] = biological target: Gal4S6S(b1-4)GlcNAc
Outline: as §1

[20] = biological target: GalNAc(b1-3)Gal
Outline: as §1

[21] = biological target: GalNAc(b1-4)Gal(b1-4)Glc
Outline: as §1

[22] = biological target: GlcA(b1-3)GlcNAc
Outline: as §1

[23] = biological target: GlcA3S(b1-3)Gal(b1-4)GlcNAc(b1-2)Man
Outline: as §1

[24] = biological target: GlcNAc(a1-3)Gal(b1-4)GlcNAc
Outline: as §1

[25] = biological target: GlcNAc(a1-4)Gal(b1-4)GlcNAc(b1-3)Gal(b1-4)[Fuc(a1-3)]GlcNAc(b1-3)Gal(b1-4)[Fuc(a1-3)]GlcNAc
Outline: as §1

[26] = biological target: GlcNAc(b1-3)Gal(b1-4)GlcNAc(b1-6)[Gal(b1-3)]GalNAc
Outline: as §1

[27] = biological target: Man(a1-2)Man(a1-3)[Man(a1-6)]Man(a1-6)[Man(a1-2)Man(a1-3)]Man(b1-4)GlcNAc(b1-4)GlcNAc
Outline: as §1

[28] = biological target: Man(a1-2)Man(a1-6)[Man(a1-3)]Man(a1-6)[Man(a1-2)Man(a1-2)Man(a1-3)]Man(b1-4)GlcNAc(b1-4)GlcNAc
Outline: as §1

[29] = biological target: Man(a1-3)[Man(a1-6)]Man(a1-6)[Man(a1-3)]Man
Outline: as §1

[30] = biological target: Neu5Ac(a2-3)Gal(b1-4)GlcNAc(b1-2)Man
Outline: as §1

[31] = biological target: Neu5Ac(a2-3)Gal(b1-4)GlcNAc(b1-2)Man(a1-3)[Neu5Ac(a2-3)Gal(b1-4)GlcNAc(b1-2)Man(a1-6)]Man(b1-4)GlcNAc(b1-4)GlcNAc
Outline: as §1

[32] = biological target: Neu5Ac(a2-3)Gal(b1-4)GlcNAc(b1-3)Gal(b1-4)GlcNAc
Outline: as §1

[33] = biological target: Neu5Ac(a2-3)Gal(b1-4)[Fuc(a1-3)]GlcNAc(b1-6)[Neu5Ac(a2-3)Gal(b1-3)]GalNAc
Outline: as §1

[34] = biological target: Neu5Ac(a2-3)Gal6S(b1-4)GlcNAc
Outline: as §1

[35] = biological target: Neu5Ac(a2-6)Gal(b1-4)GlcNAc(b1-2)Man(a1-3)[Neu5Ac(a2-6)Gal(b1-4)GlcNAc(b1-2)Man(a1-6)]Man(b1-4)GlcNAc(b1-4)[Fuc(a1-6)]GlcNAc
Outline: as §1

[36] = biological target: Neu5Ac(a2-6)Gal(b1-4)GlcNAc(b1-2)[Neu5Ac(a2-6)Gal(b1-4)GlcNAc(b1-4)]Man(a1-3)[GlcNAc(b1-4)][Neu5Ac(a2-6)Gal(b1-4)GlcNAc(b1-2)[Neu5Ac(a2-6)Gal(b1-4)GlcNAc(b1-6)]Man(a1-6)]Man(b1-4)GlcNAc(b1-4)GlcNAc
Outline: as §1

[37] = biological target: Neu5Ac(a2-8)Neu5Gc(a2-3)Gal(b1-4)GlcNAc
Outline: as §1

B1: SSP1 (Sclerotinia sclerotiorum), XP_001584968 (protein)
chain: MGSSHHHHHHSSGLVPRGSHMSLLTTELACTSAPDQVLHLFFQDGQNILEARSPDGGNVWTTQDTIIAKDGDYNGSSMTCYYVDKDANFDNQPSIHLLYMNKDKQLTEKVKRMKGDNPIWEDAKVPDEVRKGPEQYSKLTSGSFNQGTGWNPNGSQWAYFSASKDGKMGIVEIRRTPKDPWHTETILEEKWGDELPGTALACVIGNGKIRVFLQHHDYSIILYENQNNTWHDRGTFIPKDKVQATTPLACTMTKDGSVHLFYVSKSNKIIHCTDGKKEEELINFFPGSKLGATSVENKITLFFRNLNPVNEVGTLENENGSWKHGTTVIPA
With B1 the “glycan array binding signal (z-score)” value [1] was 0.937, the “glycan array binding signal (z-score)” value [2] was -0.405 and the “glycan array binding signal (z-score)” value [3] was 0.084. The “glycan array binding signal (z-score)” value [4] was 7.05, the “glycan array binding signal (z-score)” value [5] was -0.15 and the “glycan array binding signal (z-score)” value [6] was -0.07. For the same binder, the “glycan array binding signal (z-score)” value [7] was 2.88, the “glycan array binding signal (z-score)” value [8] was 2.85 and the “glycan array binding signal (z-score)” value [9] was 0.5. The “glycan array binding signal (z-score)” value [10] was -0.111, the “glycan array binding signal (z-score)” value [11] was 3.1 and the “glycan array binding signal (z-score)” value [12] was 5.12. For the same binder, the “glycan array binding signal (z-score)” value [13] was -0.358, the “glycan array binding signal (z-score)” value [14] was 0.197 and the “glycan array binding signal (z-score)” value [15] was 8.48. For the same binder, the “glycan array binding signal (z-score)” value [16] was -0.003, the “glycan array binding signal (z-score)” value [17] was -0.405 and the “glycan array binding signal (z-score)” value [18] was 1.38. The “glycan array binding signal (z-score)” value [19] was -0.291, the “glycan array binding signal (z-score)” value [20] was 2.2 and the “glycan array binding signal (z-score)” value [21] was -0.27. The “glycan array binding signal (z-score)” value [22] was 0.484, the “glycan array binding signal (z-score)” value [23] was -0.535 and the “glycan array binding signal (z-score)” value [24] was -0.477. For the same binder, the “glycan array binding signal (z-score)” value [25] was 2.28, the “glycan array binding signal (z-score)” value [26] was -0.156 and the “glycan array binding signal (z-score)” value [27] was -0.017. The “glycan array binding signal (z-score)” value [28] was -0.467, the “glycan array binding signal (z-score)” value [29] was 2.15 and the “glycan array binding signal (z-score)” value [30] was 0.612. For the same binder, the “glycan array binding signal (z-score)” value [31] was -0.45, the “glycan array binding signal (z-score)” value [32] was 0.123 and the “glycan array binding signal (z-score)” value [33] was 1.79. For the same binder, the “glycan array binding signal (z-score)” value [34] was -0.085, the “glycan array binding signal (z-score)” value [35] was -0.364 and the “glycan array binding signal (z-score)” value [36] was 0.132. The “glycan array binding signal (z-score)” value [37] was 9.08.
